# Test results reported in PubChem BioAssay (NCI).
# This is part of a sample that, as a whole, favours compounds with a hit. Of some 79,000 tested, about 15% had one in any assay. Unmarked numbers belong to inactive results. The source made the active and inactive calls. No stated cut-off is given here; in the data, active means growth inhibition above about 70%; inactive means the rest.
# Test: NCI Yeast Anticancer Drug Screen. Data for the CLN2oe strain (AID 163);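 further: 0% = growth of vehicle-only control cultures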
# Details: S. cerevisiae CLN2oe strain, hits give high values
# Protocol: Growth inhibition of yeast strains with defined genetic alterations is measured as a screen for potential anti-cancer activity. Selected strains with alterations in DNA damage repair or cell cycle control were exposed to compounds and growth inhibition was measured relative to vehicle treated controls. The strain used in this assay is CLN2oe
Structure (SMILES),growth inhibition (at 1.2 µM) [%],growth inhibition (at 3.7 µM) [%],growth inhibition (at 11.0 µM),growth inhibition (at 33.0 µM),growth inhibition (at 100.0 µM)
NC(CCCCCCCCCCCCC(N)C(=O)c1ccccc1)C(=O)c1ccccc1 (stereo not given),-9,-20,52%,91% (active),95% (active)
Clc1nc(Cl)nc(Nc2cccc3ccccc23)n1,26,31,51%,94% (active),99% (active)
CCCCCCCC/C=C\CCCCCCCCN,17,11,28%,98% (active),97% (active)
O=C(Cc1ccccc1)NNc1nc(NNC(=O)c2ccncc2)nc(Nc2ccc(Cl)cc2)n1,-14,-9,-13%,-20%,-24%
O=C1c2ccccc2C(=O)c2sc(Nc3ccccc3Cl)nc21,3,47,94% (active),99% (active),98% (active)
CCN(CC)C(=S)N/N=C(\C)c1ccccc1O,13,-5,42%,96% (active),99% (active)
COc1ccc2nc3cccc([N+](=O)[O-])c3c(NCCCCCC(=O)O)c2c1,2,50,91% (active),97% (active),98% (active)
CC(=O)O/N=C1C=C/C(=C(/C#N)c2ccccc2)C=C/1C,-6,0,16%,99% (active),96% (active)
